Source: the supplement of paper PMC10849652
Of roughly 7,900 targets only a part is listed; those with a hit were picked by preference. About 0.6% of all pairs of compound and target were hits. Unmarked numbers belong to inactive results.

Columns and labels:
Test in all cases: log2 fold change, soluble protein after heating vs DMSO (PISA); higher = thermal stabilisation; K562 cells, 10 uM, 30 min; active = over 0.2 and 3.5 SD of the protein, either way, in both replicates (recomputed)
bafetinib = compound: Cc1ccc(NC(=O)c2ccc(CN3CC[C@H](N(C)C)C3)c(C(F)(F)F)c2)cc1Nc1nccc(-c2cncnc2)n1 [bafetinib]
Method in brief: (§1)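 K562 cells at 2×10^6 cells/mL were given 10 μM compound for 30 min. Aliquots then went through 3 min of heating across 48°C-58°C, were pooled, and were extracted in PBS with 0.5% NP-40 at 4°C, and the supernatant after 21,000xg for 90 min was quantified by TMTpro 16plex LC-MS/MS with channel sums equalised. Thermal stability relative to control samples, from duplicates, is given as log2 fold change.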

[1] = compound: Cc1cccc(CC(=O)N2CCc3c2ccc(-c2cn(C)c4ncnc(N)c24)c3F)n1
Method in brief: as §1

nilotinib = compound: Cc1cn(-c2cc(NC(=O)c3ccc(C)c(Nc4nccc(-c5cccnc5)n4)c3)cc(C(F)(F)F)c2)cn1 [nilotinib]
Method in brief: as §1

[2] = compound: Cc1nc(Nc2n[nH]c3c2CN(C(=O)N[C@H](CN(C)C)c2ccccc2)C3(C)C)c2sccc2n1
Method in brief: as §1

dasatinib = compound: Cc1nc(Nc2ncc(C(=O)Nc3c(C)cccc3Cl)s2)cc(N2CCN(CCO)CC2)n1 [dasatinib]
Method in brief: as §1

[3] = compound: Cc1ncc(-c2ccnc(Nc3ccc(S(C)(=O)=O)cc3)n2)n1C(C)C
Method in brief: as §1

[4] = compound: Cn1cc(-c2ccc3c(c2)CCN3C(=O)Cc2cccc(C(F)(F)F)c2)c2c(N)ncnc21
Method in brief: as §1

[5] = compound: Cn1cc(-c2ccc3nnc(C(F)(F)c4ccc5ncccc5c4)n3n2)cn1
Method in brief: as §1

tipifarnib = compound: Cn1cncc1[C@@](N)(c1ccc(Cl)cc1)c1ccc2c(c1)c(-c1cccc(Cl)c1)cc(=O)n2C [tipifarnib]
Method in brief: as §1

mubritinib = compound: FC(F)(F)c1ccc(/C=C/c2nc(COc3ccc(CCCCn4ccnn4)cc3)co2)cc1 [mubritinib]
Method in brief: as §1

ASNS (UniProt P08243)
log2 fold change (bafetinib): -0.055
log2 fold change [1]: 0.02
log2 fold change (nilotinib): 0.002
log2 fold change [2]: 0.021
log2 fold change (dasatinib): 0
log2 fold change [3]: -0.003
log2 fold change [4]: 0.034
log2 fold change [5]: 0.015
log2 fold change (tipifarnib): -0.033
log2 fold change (mubritinib): 0.012

AGPAT3 isoform 3 (UniProt Q9NRZ7)
Sequence of UniProt Q9NRZ7 (Q9NRZ7 whole entry, looked up): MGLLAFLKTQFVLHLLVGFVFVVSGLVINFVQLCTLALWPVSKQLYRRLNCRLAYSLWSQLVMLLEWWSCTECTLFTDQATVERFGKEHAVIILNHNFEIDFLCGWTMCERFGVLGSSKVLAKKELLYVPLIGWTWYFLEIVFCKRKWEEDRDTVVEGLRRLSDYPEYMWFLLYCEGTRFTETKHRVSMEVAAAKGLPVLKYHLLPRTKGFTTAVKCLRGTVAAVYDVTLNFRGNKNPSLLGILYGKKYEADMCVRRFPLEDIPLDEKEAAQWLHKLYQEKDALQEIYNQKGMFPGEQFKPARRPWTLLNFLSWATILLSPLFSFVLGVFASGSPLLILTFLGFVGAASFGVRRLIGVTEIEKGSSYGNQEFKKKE
log2 fold change (bafetinib): -0.057
log2 fold change [1]: 0.04
log2 fold change (nilotinib): -0.012
log2 fold change [2]: 0.004
log2 fold change (dasatinib): -0.092
log2 fold change [3]: -0.007
log2 fold change [4]: 0.033
log2 fold change [5]: 0.018
log2 fold change (tipifarnib): -0.025
log2 fold change (mubritinib): 0.062

ADAM15 (UniProt Q13444)
Sequence of UniProt Q13444 (Q13444 whole entry, looked up): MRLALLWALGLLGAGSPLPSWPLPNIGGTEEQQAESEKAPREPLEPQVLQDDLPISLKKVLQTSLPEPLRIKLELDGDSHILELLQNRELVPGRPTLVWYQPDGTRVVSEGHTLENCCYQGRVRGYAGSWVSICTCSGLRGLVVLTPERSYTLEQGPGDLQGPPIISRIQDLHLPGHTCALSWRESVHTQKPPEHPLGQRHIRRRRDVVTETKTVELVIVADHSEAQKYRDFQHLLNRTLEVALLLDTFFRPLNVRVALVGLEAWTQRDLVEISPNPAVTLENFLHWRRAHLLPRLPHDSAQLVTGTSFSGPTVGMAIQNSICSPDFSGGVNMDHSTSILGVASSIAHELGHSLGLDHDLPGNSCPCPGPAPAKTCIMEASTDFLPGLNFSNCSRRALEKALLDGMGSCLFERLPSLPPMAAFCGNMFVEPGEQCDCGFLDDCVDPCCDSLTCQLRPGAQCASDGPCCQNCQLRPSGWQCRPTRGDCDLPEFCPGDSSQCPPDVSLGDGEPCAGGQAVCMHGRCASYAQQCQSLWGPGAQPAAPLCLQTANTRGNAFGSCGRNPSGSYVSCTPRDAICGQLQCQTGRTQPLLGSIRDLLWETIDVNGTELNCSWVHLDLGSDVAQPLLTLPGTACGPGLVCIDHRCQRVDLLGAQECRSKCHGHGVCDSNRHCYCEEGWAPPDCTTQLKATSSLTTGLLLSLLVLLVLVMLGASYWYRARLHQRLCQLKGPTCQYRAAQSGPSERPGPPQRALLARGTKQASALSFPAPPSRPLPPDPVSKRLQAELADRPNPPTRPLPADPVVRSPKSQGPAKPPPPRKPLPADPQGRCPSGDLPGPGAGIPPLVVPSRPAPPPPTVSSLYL
log2 fold change (bafetinib): 0.067
log2 fold change [1]: 0.003
log2 fold change (nilotinib): -0.11
log2 fold change [2]: -0.043
log2 fold change (dasatinib): -0.009
log2 fold change [3]: 0.079
log2 fold change [4]: -0.355 (active)
log2 fold change [5]: 0.018
log2 fold change (tipifarnib): -0.053

AIP (UniProt O00170)
log2 fold change (bafetinib): 0.017
log2 fold change [1]: 0.02
log2 fold change (nilotinib): -0.062
log2 fold change [2]: -0.009
log2 fold change (dasatinib): -0.144
log2 fold change [3]: 0.056
log2 fold change [4]: 0.031
log2 fold change [5]: 0.012
log2 fold change (tipifarnib): -0.058
log2 fold change (mubritinib): 0.015

BAP1 (UniProt Q92560)
log2 fold change (bafetinib): 0.252
log2 fold change [1]: -0.071
log2 fold change (nilotinib): 0.007
log2 fold change [2]: 0.053
log2 fold change (dasatinib): -0.031
log2 fold change [3]: 0.006
log2 fold change [4]: -0.086
log2 fold change [5]: -0.064
log2 fold change (tipifarnib): 0.076
log2 fold change (mubritinib): -0.201

AGPS (UniProt O00116)
log2 fold change (bafetinib): -0.068
log2 fold change [1]: 0.025
log2 fold change (nilotinib): 0.039
log2 fold change [2]: -0.012
log2 fold change (dasatinib): -0.023
log2 fold change [3]: 0.006
log2 fold change [4]: 0.09
log2 fold change [5]: 0.01
log2 fold change (tipifarnib): 0.032
log2 fold change (mubritinib): 0.112

BCAP29 isoform 2 (UniProt Q9UHQ4)
Sequence of UniProt Q9UHQ4 (Q9UHQ4 whole entry, looked up): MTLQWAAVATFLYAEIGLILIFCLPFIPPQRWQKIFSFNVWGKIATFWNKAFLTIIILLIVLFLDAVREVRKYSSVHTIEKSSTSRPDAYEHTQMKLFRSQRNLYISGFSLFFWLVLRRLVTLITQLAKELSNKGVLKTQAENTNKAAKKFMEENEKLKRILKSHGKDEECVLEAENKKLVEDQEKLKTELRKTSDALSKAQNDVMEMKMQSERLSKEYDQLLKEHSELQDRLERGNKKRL
log2 fold change (bafetinib): -0.159
log2 fold change [1]: -0.027
log2 fold change (nilotinib): -0.002
log2 fold change [2]: 0.035
log2 fold change (dasatinib): 0.154
log2 fold change [3]: -0.018
log2 fold change [4]: 0
log2 fold change [5]: 0.04
log2 fold change (tipifarnib): 0.058
log2 fold change (mubritinib): 0.02

ATP2A3 isoform 2 (UniProt Q93084)
Sequence of UniProt Q93084 (Q93084 whole entry, looked up): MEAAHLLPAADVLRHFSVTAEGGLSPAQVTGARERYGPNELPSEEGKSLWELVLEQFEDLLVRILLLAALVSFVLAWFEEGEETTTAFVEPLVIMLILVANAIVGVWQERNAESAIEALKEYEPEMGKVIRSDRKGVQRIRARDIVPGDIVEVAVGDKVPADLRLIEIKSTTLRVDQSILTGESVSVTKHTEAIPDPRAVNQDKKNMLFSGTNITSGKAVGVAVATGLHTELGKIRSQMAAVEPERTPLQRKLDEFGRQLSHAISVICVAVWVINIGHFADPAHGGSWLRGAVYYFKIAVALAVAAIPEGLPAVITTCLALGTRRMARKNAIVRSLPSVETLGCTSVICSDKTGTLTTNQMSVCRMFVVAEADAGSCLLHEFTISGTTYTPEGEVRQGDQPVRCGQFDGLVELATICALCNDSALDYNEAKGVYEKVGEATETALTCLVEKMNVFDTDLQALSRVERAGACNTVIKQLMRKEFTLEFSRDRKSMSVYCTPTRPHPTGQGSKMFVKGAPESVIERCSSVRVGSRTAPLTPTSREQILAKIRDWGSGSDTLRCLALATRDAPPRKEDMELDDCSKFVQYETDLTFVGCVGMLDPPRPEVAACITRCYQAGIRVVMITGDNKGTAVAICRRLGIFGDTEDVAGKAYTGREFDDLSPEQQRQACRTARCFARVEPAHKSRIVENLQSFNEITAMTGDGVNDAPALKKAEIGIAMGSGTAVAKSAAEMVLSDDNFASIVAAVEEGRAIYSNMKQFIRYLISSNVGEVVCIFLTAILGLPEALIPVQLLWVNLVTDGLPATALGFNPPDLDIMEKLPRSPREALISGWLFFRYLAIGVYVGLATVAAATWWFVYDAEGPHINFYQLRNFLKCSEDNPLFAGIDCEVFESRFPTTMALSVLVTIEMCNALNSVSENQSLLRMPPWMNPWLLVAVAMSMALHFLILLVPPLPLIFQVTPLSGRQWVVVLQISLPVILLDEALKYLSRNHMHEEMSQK
log2 fold change (bafetinib): -0.063
log2 fold change [1]: -0.001
log2 fold change (nilotinib): -0.057
log2 fold change [2]: -0.064
log2 fold change (dasatinib): -0.005
log2 fold change [3]: 0.058
log2 fold change [4]: -0.014
log2 fold change [5]: 0.076
log2 fold change (tipifarnib): 0.025
log2 fold change (mubritinib): -0.044

ARFGEF1 (UniProt Q9Y6D6)
Sequence of UniProt Q9Y6D6 (Q9Y6D6 whole entry, looked up): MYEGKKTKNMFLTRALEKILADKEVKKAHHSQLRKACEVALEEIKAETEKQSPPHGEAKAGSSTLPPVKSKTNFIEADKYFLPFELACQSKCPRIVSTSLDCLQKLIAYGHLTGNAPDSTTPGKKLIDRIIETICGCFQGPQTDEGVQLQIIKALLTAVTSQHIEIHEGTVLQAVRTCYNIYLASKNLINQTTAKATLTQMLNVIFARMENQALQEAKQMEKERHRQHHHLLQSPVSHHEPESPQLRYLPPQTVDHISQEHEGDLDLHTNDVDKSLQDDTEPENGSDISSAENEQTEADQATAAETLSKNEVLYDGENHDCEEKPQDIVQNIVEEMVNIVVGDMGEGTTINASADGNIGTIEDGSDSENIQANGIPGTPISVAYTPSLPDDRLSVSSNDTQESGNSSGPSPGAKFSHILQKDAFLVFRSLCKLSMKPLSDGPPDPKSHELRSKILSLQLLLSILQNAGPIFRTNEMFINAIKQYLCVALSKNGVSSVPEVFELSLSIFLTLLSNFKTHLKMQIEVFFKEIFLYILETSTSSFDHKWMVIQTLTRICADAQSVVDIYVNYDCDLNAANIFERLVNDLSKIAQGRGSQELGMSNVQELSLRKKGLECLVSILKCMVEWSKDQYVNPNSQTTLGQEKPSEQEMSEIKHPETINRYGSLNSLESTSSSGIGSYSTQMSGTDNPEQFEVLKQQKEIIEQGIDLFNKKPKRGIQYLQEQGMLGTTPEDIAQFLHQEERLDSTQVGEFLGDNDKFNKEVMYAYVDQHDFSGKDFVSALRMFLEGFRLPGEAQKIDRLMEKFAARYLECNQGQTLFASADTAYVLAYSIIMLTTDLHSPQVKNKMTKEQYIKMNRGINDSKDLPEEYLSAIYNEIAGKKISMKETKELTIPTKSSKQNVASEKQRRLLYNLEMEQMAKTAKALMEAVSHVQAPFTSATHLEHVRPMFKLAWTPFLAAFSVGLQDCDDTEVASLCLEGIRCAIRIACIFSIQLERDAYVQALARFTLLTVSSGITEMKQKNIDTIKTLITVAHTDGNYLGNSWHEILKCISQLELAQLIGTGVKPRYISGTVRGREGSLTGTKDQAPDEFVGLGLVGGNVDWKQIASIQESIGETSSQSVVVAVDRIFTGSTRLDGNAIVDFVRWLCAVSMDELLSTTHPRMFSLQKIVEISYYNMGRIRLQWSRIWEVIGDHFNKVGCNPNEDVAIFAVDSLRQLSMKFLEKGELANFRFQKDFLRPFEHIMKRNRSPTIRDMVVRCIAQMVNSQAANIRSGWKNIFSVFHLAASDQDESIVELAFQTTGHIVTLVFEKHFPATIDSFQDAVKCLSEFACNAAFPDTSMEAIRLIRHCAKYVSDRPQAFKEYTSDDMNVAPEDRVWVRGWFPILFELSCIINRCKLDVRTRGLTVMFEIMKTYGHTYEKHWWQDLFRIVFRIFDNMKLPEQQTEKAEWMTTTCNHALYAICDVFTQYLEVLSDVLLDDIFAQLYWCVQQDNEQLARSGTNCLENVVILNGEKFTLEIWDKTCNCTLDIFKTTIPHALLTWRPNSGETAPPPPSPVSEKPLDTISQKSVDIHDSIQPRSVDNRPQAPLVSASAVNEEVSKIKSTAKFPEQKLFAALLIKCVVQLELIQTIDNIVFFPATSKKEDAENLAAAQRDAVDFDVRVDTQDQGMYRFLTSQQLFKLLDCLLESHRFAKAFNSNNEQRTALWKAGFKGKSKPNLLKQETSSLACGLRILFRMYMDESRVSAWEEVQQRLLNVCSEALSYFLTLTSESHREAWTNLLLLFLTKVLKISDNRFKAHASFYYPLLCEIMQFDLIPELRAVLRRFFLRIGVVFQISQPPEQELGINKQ
log2 fold change (bafetinib): 0.052
log2 fold change [1]: 0.006
log2 fold change (nilotinib): -0.024
log2 fold change [2]: 0.014
log2 fold change (dasatinib): -0.026
log2 fold change [3]: 0.008
log2 fold change [4]: 0.005
log2 fold change [5]: 0.047
log2 fold change (tipifarnib): 0.009
log2 fold change (mubritinib): -0.021

ACSL4 (UniProt O60488)
log2 fold change (bafetinib): -0.021
log2 fold change [1]: -0.014
log2 fold change (nilotinib): -0.027
log2 fold change [2]: -0.063
log2 fold change (dasatinib): -0.222
log2 fold change [3]: 0.087
log2 fold change [4]: 0.05
log2 fold change [5]: 0.115
log2 fold change (tipifarnib): -0.134
log2 fold change (mubritinib): -0.078

ARL2BP (UniProt Q9Y2Y0)
Sequence of UniProt Q9Y2Y0 (Q9Y2Y0 whole entry, looked up): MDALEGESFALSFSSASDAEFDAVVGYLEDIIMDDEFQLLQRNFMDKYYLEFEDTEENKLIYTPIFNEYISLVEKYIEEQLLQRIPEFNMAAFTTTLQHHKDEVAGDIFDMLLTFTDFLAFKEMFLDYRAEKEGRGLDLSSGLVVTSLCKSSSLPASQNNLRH
log2 fold change (bafetinib): 0.001
log2 fold change [1]: 0
log2 fold change (nilotinib): -0.078
log2 fold change [2]: -0.086
log2 fold change (dasatinib): -0.069
log2 fold change [3]: -0.103
log2 fold change [4]: 0.125
log2 fold change [5]: 0.011
log2 fold change (tipifarnib): -0.091
log2 fold change (mubritinib): -0.027

ARF4 (UniProt P18085)
log2 fold change (bafetinib): 0.113
log2 fold change [1]: 0.01
log2 fold change (nilotinib): -0.056
log2 fold change [2]: 0.015
log2 fold change (dasatinib): -0.053
log2 fold change [3]: 0.088
log2 fold change [4]: 0.052
log2 fold change [5]: 0.038
log2 fold change (tipifarnib): -0.061
log2 fold change (mubritinib): 0.02

ALDH9A1 (UniProt P49189)
log2 fold change (bafetinib): 0.023
log2 fold change [1]: 0.071
log2 fold change (nilotinib): -0.08
log2 fold change [2]: -0.046
log2 fold change (dasatinib): -0.105
log2 fold change [3]: 0.019
log2 fold change [4]: 0.047
log2 fold change [5]: 0.044
log2 fold change (tipifarnib): 0.099
log2 fold change (mubritinib): -0.015

ACP2 (UniProt P11117)
Sequence of UniProt P11117 (P11117 whole entry, looked up): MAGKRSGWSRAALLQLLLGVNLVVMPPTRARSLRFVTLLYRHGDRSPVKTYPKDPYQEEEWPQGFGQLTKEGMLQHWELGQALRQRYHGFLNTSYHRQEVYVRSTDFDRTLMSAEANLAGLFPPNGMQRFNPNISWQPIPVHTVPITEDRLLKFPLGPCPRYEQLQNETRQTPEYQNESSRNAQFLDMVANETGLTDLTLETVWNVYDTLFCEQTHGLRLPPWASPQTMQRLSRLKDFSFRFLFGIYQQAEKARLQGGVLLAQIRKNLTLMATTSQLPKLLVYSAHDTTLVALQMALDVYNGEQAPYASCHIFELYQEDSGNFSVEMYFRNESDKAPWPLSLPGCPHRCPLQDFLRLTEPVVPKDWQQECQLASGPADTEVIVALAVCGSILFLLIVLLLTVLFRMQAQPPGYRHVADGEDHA
log2 fold change (bafetinib): -0.107
log2 fold change [1]: -0.06
log2 fold change (nilotinib): 0.002
log2 fold change [2]: -0.006
log2 fold change (dasatinib): 0
log2 fold change [3]: 0.02
log2 fold change [4]: 0.015
log2 fold change [5]: 0.03
log2 fold change (tipifarnib): 0.061
log2 fold change (mubritinib): -0.008

AGO1 (UniProt Q9UL18)
log2 fold change (bafetinib): -0.036
log2 fold change [1]: -0.085
log2 fold change (nilotinib): 0.185
log2 fold change [2]: 0.34
log2 fold change (dasatinib): -0.019
log2 fold change [3]: -0.164
log2 fold change [4]: -0.073
log2 fold change [5]: -0.133
log2 fold change (tipifarnib): 0.057
log2 fold change (mubritinib): -0.066
